Screening results from PubChem.
Hits are enriched below; roughly 2.7% of the tested compounds scored in any of these assays.
TrxR1 substrate – substrates of rat thioredoxin reductase 1; O89049; purified TrxR1 substrate turnover, NADPH consumption readout; Potency, µM (doses to about 114 µM), for the others: at the top dose activity change, negative = substrate turnover; 0.01% of 390,000 active; further: on the % scale 0 is the no-effect control and ±100 the full control effect; nearly all actives have a fitted effect of over 50% in size
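Rat TrxR1, dispensed at 90 nM, was prereduced with 400 uM NADPH (final) for 5 min at ~22 deg C, then incubated with compound 15 min before 400 uM selenite. A first-read NADPH fluorescence drop versus no-compound background flagged substrates.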
rTrxR1 inhibitor – inhibitors of rat thioredoxin reductase 1; recombinant rTrxR1, NADPH fluorescence consumption, selenite substrate; Potency, µM (series often up to 114 µM), for the others: top-dose activity change, negative = inhibition, actives largely listed as inhibitors; 1% of 390,000 active; further: on the % scale 0 is the no-effect control and ±100 the full control effect; nearly all actives have a fitted effect of over 65% in size
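Rat TrxR1 (90 nM in the dispensed reagent) was pre-reduced with 400 uM NADPH for 5 min at room temperature, then incubated with compound for 15 min. After 400 uM selenite was added, NADPH fluorescence (Ex 340/Em 450 nm) was followed for 8 min.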
IDH1 R132H inh – blocks human mutant IDH1 R132H enzyme | O75874 | IDH1-R132H enzyme, NADPH consumption, diaphorase/resazurin fluorescence | Potency, µM (top dose mostly 76.6 µM), for inactives: top-dose activity change, negative = inhibition, actives largely listed as inhibitors | 0.093% of 390,000 active | AID 602179; further: on the % scale 0 is the no-effect control and ±100 the full control effect; nearly all actives have a fitted effect of over 65% in size
Target sequence (O75874 whole entry R132H, stated change not applied): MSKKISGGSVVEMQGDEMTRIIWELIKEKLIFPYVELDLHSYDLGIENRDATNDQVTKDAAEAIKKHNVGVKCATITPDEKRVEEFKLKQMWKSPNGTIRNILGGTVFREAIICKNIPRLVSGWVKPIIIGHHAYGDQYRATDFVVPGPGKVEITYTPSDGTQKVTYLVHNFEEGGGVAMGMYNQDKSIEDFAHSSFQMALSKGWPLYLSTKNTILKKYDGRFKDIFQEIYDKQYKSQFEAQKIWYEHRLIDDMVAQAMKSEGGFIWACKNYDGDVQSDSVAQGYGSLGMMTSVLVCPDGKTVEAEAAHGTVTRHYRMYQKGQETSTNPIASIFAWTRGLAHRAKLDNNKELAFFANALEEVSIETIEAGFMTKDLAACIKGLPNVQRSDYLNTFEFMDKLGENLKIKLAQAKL
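IDH1-R132H (0.5 ug/mL) preincubated 30 min with compound, then NADPH (0.016 mM) and alpha-KG (2 mM) added; 80 min at RT, pH 7.5. Remaining NADPH coupled via diaphorase/resazurin to fluorescence (540/590 nm); concentration-response curves normalized to no-enzyme control.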
GLP1R inv ag – GLP-1 receptor (human) inverse agonism. P43220. HEK293 GLP-1R CRE-luciferase, luminescence, 24 h; GLP-1R form is constitutively active. Potency, µM (series often up to 38.3 µM), for inactives: at the top dose activity change, negative = inhibition, usual class: inhibitors. 1.6% of 410,000 active; further: on the % scale 0 is the no-effect control and ±100 the full control effect; nearly all actives have a fitted effect of over 55% in size
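GLP-1R inverse agonism mode: basal reporter luminescence in engineered HEK293 cells measured after one day of compound exposure at 37 deg C, with a 12 min room-temperature detection step.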
HEK293 tox – cytotoxic in the GLP-1 receptor inverse agonist counter-screen | HEK293 cAMP-luciferase reporter cells, luminescence, 24 h | 0.13% of 410,000 active | Potency, µM (titrated, usually from 38.3 µM), for the others: at the top dose activity change, negative = inhibition, usual class: inhibitors;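 further: loss of luciferase light is scored as toxicity; on the % scale 0 is the no-effect control and ±100 the full control effect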
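Quantitative HTS format, 1536 wells, 200 cells/uL seeded. Compounds: 23 nL, 24 h, 37 °C. Detection: luciferase reagent, luminescence at 12 min RT; decreased signal taken as cytotoxic.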
GLP1R ag – agonists of human GLP-1 receptor. P43220. HEK293 GLP-1R CRE-luciferase, luminescence, 4-6 h; cells express a hypersensitive GLP-1R form. 0.007% of 380,000 active. Potency, µM (highest dose often 45.6 µM), inactives show at the top dose activation, hits mostly activators; further: % of control where 0% means no effect
* marks the source's active call; other numbers are inactive results; i = inactive; ? = inconclusive; . = no result given; [ ] = dose if it differs, or a comment. The call rests on the fitted dose curve; in most records, active means well fitted curve in the direction sought with a large enough effect; inconclusive means small, poorly fitted or top-dose-only effect, or another doubt; inactive means no such curve, though single readings can be large; an effect the other way counts as inactive or inconclusive. Potency means the concentration at half of the fitted maximal effect.

SMILES	TrxR1 substrate	rTrxR1 inhibitor	IDH1 R132H inh	GLP1R inv ag	HEK293 tox	GLP1R ag
Cc1ccc(-n2nc(C(=O)N3CCN(c4ccccc4F)CC3)c(=O)n(C)c2=O)cc1	-3%[57.1 µM]	15%[57.1 µM]	-6%	-6%	-2%	.
CCOC(=O)c1c(-c2ccc(C)o2)csc1NC(=O)CSc1nnnn1-c1ccccc1	10%	2.8µM*	-2%	?	-7%	-1%
CC1(C)CC2CC(C)(CN2C(=O)Cc2ccccc2)C1 (configuration not stated)	7%[57.1 µM]	3%[57.1 µM]	0%	?	-27%	-5%
O=C1c2ccccc2/C(=C\c2ccc3[nH]ccc3c2)N1c1ccccc1	20%	46%	10%	1%	-4%	-2%
O=C(NC(=S)Nc1ccccc1CO)C1CCCCC1	6%	9%	-8%	-9%	5%	26%
COc1ccc(Nc2c3c(nc4ccccc24)CCC3)cc1	7%[57.1 µM]	-3%[57.1 µM]	1%	1.8µM*	7.9µM*	4%
CCOc1cc(CNc2ccc(O)cc2)cc(Br)c1OCc1ccccc1F	-4%	?	9%	?	?	1%
Cc1ccc(C(=O)c2c3ccc(C(F)(F)F)cc3[n+]([O-])n2CCCN)cc1	8%[57.1 µM]	-39%	6%	?	-16%	15%
CC1(C)Cc2c(C#N)c(N3CCN(C(=O)c4ccccc4Cl)CC3)nc(-c3ccco3)c2CS1	24%[57.1 µM]	13µM*	-2%	?	22%	-3%
CC(C)CCN1CCC[C@]2(N[C@H](c3ccc(C(F)(F)F)cc3)[C@@H]3C(=O)N(Cc4ccccc4)C(=O)[C@@H]32)C1=O	.	.	-5%	?	13%	3%
Cc1nc([N+](=O)[O-])c(Br)n1Cc1ccc(Cl)c(Cl)c1	-4%	10µM*	?	10µM*	10µM*	1%
Cc1nn(-c2ccccc2)c2c1C(=O)N(Cc1ccccc1)C(=O)C(C)(C)C2	-6%[57.1 µM]	16%[57.1 µM]	8%	?	-7%	-12%
CC1(C)C2CC=C(/C=N/NC(=S)Nc3cccnc3)C1C2 (configuration not stated)	3%	9%	-8%	1%	-21%	9%
COc1ccc(C(=O)N/N=C/c2ccc(OC)c(CN3CCCc4ccccc43)c2)cc1	2%[57.1 µM]	7%[57.1 µM]	24%	10µM*	6%	0%
CCCCN(CCCNC(=O)CN1N=C(c2ccc(C)cc2)CCC1=O)c1ccccc1	-13%[57.1 µM]	-1%[57.1 µM]	7%	13µM*	-5%	.
CCC1CN(C(=O)NCc2cccc(OC)c2)c2cc(Cl)ccc2O1 (configuration not stated)	1%	24%	-2%	11µM*	0%	13%
Cc1cc([N+](C)(C)C)cc(C)c1/C=C/c1ccnc2ccccc12	-3%	-21%	.	.	.	.
Cc1nnc(SCc2nnc(-c3cccs3)o2)n1Cc1ccccc1	10%[57.1 µM]	16%[57.1 µM]	8%	-6%[7.66 µM]	-6%[7.66 µM]	0%
COc1ccc(NC(=O)N(Cc2ccco2)C2CCN(C(C)=O)CC2)c(OC)c1	-7%	-2%	0%	-14%	-1%	.
Cc1ccc(C2CN(c3ccccc3)CC2C(=O)c2ccc(F)cc2)cc1 (configuration not stated)	4%[57.1 µM]	-17%[57.1 µM]	-1%	10µM*	41%	-16%
Cc1ccn2c(Nc3ccc4c(c3)OCCO4)c(-c3ccc(C)o3)nc2c1	49%	15%	?	-22%	0%	.
CCOc1cc(C=C(C#N)C#N)ccc1Oc1ccc([N+](=O)[O-])cn1	-8%	10µM*	-4%	-21%	-1%	-8%
Cc1ccc(NS(=O)(=O)c2ccc(C(=O)N3CCC3)cc2)cc1	3%[57.1 µM]	10%[57.1 µM]	-13%	-19%	5%	11%
Cc1[nH]n(-c2ccccc2)c(=O)c1/C=N/N1CCOCC1	0%	10%	-4%	15%	2%	6%
Cc1cccc(Nc2nc(N3CCCCC3)nc(N3CCCCC3)n2)c1	6%	22%	6%	?	0%	3%
SMILES	TrxR1 substrate	rTrxR1 inhibitor	IDH1 R132H inh	GLP1R inv ag	HEK293 tox	GLP1R ag
O=C(CN1C(=O)c2ccccc2C1=O)Nc1cccc(Cl)c1	-1%	31%	4%	0%	-2%	-5%
O=C1c2ccsc2SCCN1Cc1c(Cl)cccc1Cl	15%[57.1 µM]	28%[57.1 µM]	12%	2.5µM*	-11%	-24%
CCOC(=O)c1cccc(NC(=S)NCc2ccc(C)cc2)c1	5%[11.4 µM]	25%[11.4 µM]	-12%	7.9µM*	-32%	7%
CCOC(=O)c1c(NC(=O)Nc2ccc(Cl)cc2)sc(C)c1C	22%	12%	-10%	14%	1%	-9%
CCC(=O)Oc1ccc2oc(=O)cc(C)c2c1	5%	10%	1%	16%	-5%	-17%
COc1ccc(S(=O)(=O)Nc2ccccc2)cc1	7%[57.1 µM]	15%[57.1 µM]	3%	-21%	10%	0%
CCOC(=O)C1=C(c2ccccc2)Nc2ncnn2C1c1ccc(C(=O)O)cc1 (configuration not stated)	0%	19%	5%	13%	1%	-1%
Cc1ccc(S(=O)(=O)NCC(=O)N(CCc2ccccc2)CC(=O)NCc2ccco2)cc1	2%	22µM*	4%	0%	0%	3%
N#Cc1c(-c2ccc(Br)cc2)nc2n(c1=O)CCCS2	-7%	-4%	-4%	0%	2%	2%
CC1CCC/C=C/C(=O)c2c(O)cc(O)cc2CC(=O)O1 (configuration not stated)	-3%	11µM*	-13%	5µM*	?	-10%
COc1ccc(/C(O)=C2/C(=O)C(=O)N(CCN3CCOCC3)C2c2ccccn2)cc1 (configuration not stated)	-3%	50µM*	-2%	18%	80%	0%
CCCCN(CC)C(=O)C1CCCN(c2ncnc3c2nc2n3CCCCC2)C1 (configuration not stated)	-1%	14%	27%	-14%	-3%	.
CCC1CN(C(=O)NCc2ccc(F)cc2)c2cc(Cl)ccc2O1 (configuration not stated)	13%	14%	2%	10µM*	2%	5%
CC(C)CCC(O)(CCC(C)C)C(=O)NNc1ccccc1	-3%	-5%	-5%	?	-5%	-3%
COc1ccc(-c2csc3ncnc(N4CCN(C(=O)c5ccco5)CC4)c23)cc1	9%	56µM*	11%	4%	-11%	-1%
C[C@@H]1CCN(C(=O)[C@H](CCCNC(=N)N)NS(=O)(=O)c2cccc3c2NC[C@H](C)C3)[C@@H](C(=O)O)C1	.	.	.	.	.	1%
COc1cccc(CNC(=O)CCS(=O)(=O)c2cccc3nonc23)c1	-1%	16µM*	-2%	-25%	8%	8%
COc1cc(-c2nnn(CC(=O)Nc3ccc(OC(F)(F)F)cc3)n2)cc(OC)c1OC	-7%	-9%	.	?	?	.
COC(=O)c1c(C)oc2ccc(N(C(=O)c3ccncc3)S(=O)(=O)c3ccc(OC)cc3)cc12	-4%	-2%	-12%	?	?	.
CC(C)(C)C(=O)NCCc1nc2ccccc2n1CCCCOc1ccc(Cl)cc1	-2%	13%	2%	10µM*	-21%	.
Cc1cccc(-c2nc(NCCCN3CCOCC3)c3ccccc3n2)c1	5%[57.1 µM]	6%[57.1 µM]	1%	8.9µM*	?	11%
